# Source: PubChem (several laboratories)
# NR3A LBD binder: modulators (binders) of human NR3A ligand-binding domain; hit rate 2.5% among 340,000; NR3A LBD differential scanning fluorimetry, Tm shift; 0% = protein alone, 100% = glycine-bound protein; Tm shift relative to glycine control, % at 25 µM;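 active = melting temperature shift of at least 10% of the positive control shift, at one fixed dose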
# UBC13 inh: inhibitors of human UBC13 polyubiquitin chain formation | TR-FRET | inhibition, % at 20 µM | hit rate 0.47% among 330,000; in the data active = inhibition above about 45%, passing the limit was not always enough
# UBC9 SUMO inh: SUMOylation inhibition | AID 2006 | HTRF SUMOylation assay, SAE1/SAE2 + UBC9, in vitro | hit rate 0.36% among 290,000 | inhibition, % at 35 µM | P63279; in the data active = inhibition above about 50%, passing the limit was not always enough
# HGIII-sPLA2 inh: Inhibits HGIII-sPLA2 liposome hydrolysis, primary screen. Q9NZ20. QFRET BODIPY PC-A2 liposome hydrolysis, fluorescence. inhibition, % at 12.2 µM. hit rate 0.56% among 370,000. AID 743126;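 active = inhibition above mean plus 3 SD of compounds lying within the high and low control bounds, cut at about 19% in these data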;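 also: 0% = median of test compound wells and 100% = no enzyme DMSO wells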
# The depositor's hits bear a star; / = not tested or not shown. An excerpt weighted towards active compounds, which were near 3.3% of everything screened.
SMILES,NR3A LBD binder,UBC13 inh,UBC9 SUMO inh,HGIII-sPLA2 inh
O=C1/C(=C/c2ccco2)SC(=S)N1c1cccnc1,-2,/,84*,-10
COC(=O)NC(=S)Nc1ccc(Oc2ccc(Cl)cc2Cl)c(Cl)c1,16*,6,-14,1
COC(=O)[C@]12C[C@H](CC(=O)NCc3ccc(C)o3)C(=O)N(Cc3ccc(Cl)cc3Cl)C1=C[C@H](C(C)(C)C)O[C@@H]2C,/,/,/,-11
COc1ccc(C(=O)N/N=C/c2ccc(SC)cc2)cc1,10*,-12,-14,2
O=C(NCCCc1ccccc1)C1CCN(c2nc(-c3ccc(Br)cc3)cs2)CC1,/,/,/,6
COc1ccc(NS(=O)(=O)c2ccc(N3CCOCC3)c(NC(=O)c3ccc(F)cc3)c2)cc1,-15,9,-2,-20
Oc1ccc2ccccc2c1CNc1ccccc1,-9,/,/,1
COC(=O)c1ccc(NC(=O)Nc2ccc(OC)cc2)cc1,10*,-4,6,-5
COc1ccc(C(=O)c2ccc3oc(-c4ccc(OC)cc4)c(-c4ccc(O)cc4)c3c2)cc1,11*,-12,/,-4
C/C(CCC12CC3CC(CC(C3)C1)C2)=N\NC(N)=S,-1,11,16,7
O=C(OCCN1CCCC12CCC(c1ccccc1)CC2)c1ccccc1 (configuration not stated),/,/,/,2
COc1cc(/C=N/Nc2nc(C)nc3c2cnn3-c2ccccc2)ccc1O,13*,/,27,-33
CS(=O)(=O)c1ccc(C(=O)Nc2cccc(-c3nc4ccccc4[nH]3)c2)cc1,13*,5,8,-2
Oc1ccccc1C=NN=CC=Cc1ccccc1,1,/,/,-4
CCOC(=O)N1CCN(C(=O)c2ccc(OC)c(OC)c2)CC1,2,-8,13,12
COc1ccc(Br)cc1/C(C)=N/NC1=NCCN1,-1,9,0,-3
CC1CCN(S(=O)(=O)c2ccc(NC(=O)Cn3nnc(-c4ccccc4)n3)cc2)CC1,11*,-3,36,-18
Cc1ccc(-c2nc3ncccn3c2NC(=O)c2ccccc2)cc1,/,/,/,7
O=C(Nc1ccc2oc(-c3ccncc3)nc2c1)c1ccccc1,-7,12,15,0
CN1c2ccccc2C(O)=C(C(=S)Nc2ccc(Cl)cc2)S1(=O)=O,28*,-2,0,2
COc1ccc2[nH]c3c(=O)n(CCCC(=O)NC4CCCCC4C)c(=S)[nH]c3c2c1 (configuration not stated),2,-13,58*,-1
COc1ccc(C(=O)OCC(=O)c2c[nH]c3ccccc23)c(OC)c1,0,8,/,-22
O=C(CSc1nnc(-c2ccccn2)n1-c1ccccc1)c1ccc(Cl)c(Cl)c1,/,/,/,-37
O=C(NCc1ccccc1)Nc1ccccc1C(=O)N1CCCC1,/,/,/,13
COc1ccc(Nc2nc(N)c([N+](=O)[O-])c(NC3CCCCC3)n2)cc1,11*,4,-29,-17
SMILES,NR3A LBD binder,UBC13 inh,UBC9 SUMO inh,HGIII-sPLA2 inh
O=[N+]([O-])/C=C/c1cc2ccccc2[nH]1,18*,-13,8,-2
COc1ccc(/C=N\NC(=O)c2cc(O)c(O)c(O)c2)cc1COc1ccc(C(=O)OCC(C)C)cc1,77*,-31,-27,25*
COc1cccc(/C=C2\SC(=O)NC2=O)c1OCc1ccc(C(=O)O)cc1,15*,-9,31,-19
Cc1cc(C(=O)OC(C(=O)Nc2cccc(C(F)(F)F)c2)c2ccccc2)c(C)o1 (configuration not stated),13*,-5,-37,-43
CCC(c1ccccc1)c1nc(-c2ccccn2)no1 (configuration not stated),-1,-3,8,-7
COc1ccc(N2CCN(CCNS(=O)(=O)c3ccccc3[N+](=O)[O-])CC2)cc1,/,/,/,-2
S=C(NCCc1ccccc1)NCCc1ccccc1,26*,-6,-6,3
O=C(N/N=C/c1ccc(O)cc1)c1ccncc1,-11,-7,16,-3
